From PubChem BioAssay (NCATS)
Records with an inconclusive call do not appear. Active and inactive are the calls of the source. The call rests on the fitted dose curve; in most records, active means well fitted curve in the direction sought with a large enough effect; inconclusive means small, poorly fitted or top-dose-only effect, or another doubt; inactive means no such curve, though single readings can be large; an effect the other way counts as inactive or inconclusive.

Legend:
[1] = target: Rap guanine nucleotide exchange factor 3 (Homo sapiens) (UniProt O95398); experiment: Confirmatory qHTS for antagonist of cAMP-regulated guanine nucleotide exchange factor 3 (EPAC1) (AID 1645880); details: EPAC1 Rap1B-BODIPY-GDP exchange, fluorescence; activity, negative = inhibition: at 115 µM (top of the series); further: nearly all actives have a fitted effect of over 55% in size; further: potency means the concentration at half of the fitted maximal effect;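 on activity, negative = inhibition: plate controls were DMSO only for no effect and full effect of the ATA control for full effect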
Outline: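 Released BODIPY-GDP fluoresces less than Rap1-bound BODIPY-GDP; the signal is followed at 480/540 nm at 5-min intervals over 30 min, after 5 min at room temperature. Reactions contain 100 nM EPAC1, 250 nM RAP1B-BODIPY-GDP and 50 uM GDP; results are normalized to ATA and DMSO.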

[2] = target: Rap guanine nucleotide exchange factor 3 (Homo sapiens) (UniProt O95398); experiment: Confirmatory qHTS for agonist of cAMP-regulated guanine nucleotide exchange factor 3 (EPAC1) (AID 1645881);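 further: EPAC1 catalysed release of BODIPY-GDP from Rap1B seen as fluorescence loss; 100% = effect of cAMP agonist control; nearly all actives have a fitted effect of over 75% in size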
[3] = target: Rap guanine nucleotide exchange factor 4 (Homo sapiens) (UniProt Q8WZA2); experiment: Confirmatory qHTS for agonist of cAMP-regulated guanine nucleotide exchange factor 4 (EPAC2) (AID 1645884);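 further: nucleotide exchange releases bodipy-GDP from Rap1 and this lowers its fluorescence; on the % scale 0 is the no-effect control and ±100 the full control effect; nearly all actives have a fitted effect of over 65% in size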
[4] = target: Rap guanine nucleotide exchange factor 4 (Homo sapiens) (UniProt Q8WZA2); experiment: Confirmatory qHTS for antagonist of cAMP-regulated guanine nucleotide exchange factor 4 (EPAC2) (AID 1645885); further: nearly all actives have a fitted effect of over 25% in size; further: potency means the concentration at half of the fitted maximal effect; on activity change, negative = inhibition: on the % scale 0 is the no-effect control and ±100 the full control effect
[5] = target: Rap guanine nucleotide exchange factor 3 (Homo sapiens) (UniProt O95398); experiment: Counterscreen qHTS for antagonist of cAMP-regulated guanine nucleotide exchange factor 3 (EPAC1) (AID 1645888); further: % of control where 0% means no effect
Outline: (§1)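 Measured: fluorescence of BODIPY-GDP bound to Rap1B, which falls as exchange proceeds. Conditions include 50 uM competing GDP, 5 and 30 min reads, and a later cAMP challenge for antagonist detection.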

[6] = target: Rap guanine nucleotide exchange factor 3 (Homo sapiens) (UniProt O95398); experiment: Counterscreen qHTS for agonist of cAMP-regulated guanine nucleotide exchange factor 3 (EPAC1) (AID 1645889); further: nearly all actives have a fitted effect of over 40% in size; further: potency means the concentration at half of the fitted maximal effect; on activation: % of control where 0% means no effect
Outline: as §1

Chain of Rap guanine nucleotide exchange factor 3 (Homo sapiens) (O95398 whole entry, looked up): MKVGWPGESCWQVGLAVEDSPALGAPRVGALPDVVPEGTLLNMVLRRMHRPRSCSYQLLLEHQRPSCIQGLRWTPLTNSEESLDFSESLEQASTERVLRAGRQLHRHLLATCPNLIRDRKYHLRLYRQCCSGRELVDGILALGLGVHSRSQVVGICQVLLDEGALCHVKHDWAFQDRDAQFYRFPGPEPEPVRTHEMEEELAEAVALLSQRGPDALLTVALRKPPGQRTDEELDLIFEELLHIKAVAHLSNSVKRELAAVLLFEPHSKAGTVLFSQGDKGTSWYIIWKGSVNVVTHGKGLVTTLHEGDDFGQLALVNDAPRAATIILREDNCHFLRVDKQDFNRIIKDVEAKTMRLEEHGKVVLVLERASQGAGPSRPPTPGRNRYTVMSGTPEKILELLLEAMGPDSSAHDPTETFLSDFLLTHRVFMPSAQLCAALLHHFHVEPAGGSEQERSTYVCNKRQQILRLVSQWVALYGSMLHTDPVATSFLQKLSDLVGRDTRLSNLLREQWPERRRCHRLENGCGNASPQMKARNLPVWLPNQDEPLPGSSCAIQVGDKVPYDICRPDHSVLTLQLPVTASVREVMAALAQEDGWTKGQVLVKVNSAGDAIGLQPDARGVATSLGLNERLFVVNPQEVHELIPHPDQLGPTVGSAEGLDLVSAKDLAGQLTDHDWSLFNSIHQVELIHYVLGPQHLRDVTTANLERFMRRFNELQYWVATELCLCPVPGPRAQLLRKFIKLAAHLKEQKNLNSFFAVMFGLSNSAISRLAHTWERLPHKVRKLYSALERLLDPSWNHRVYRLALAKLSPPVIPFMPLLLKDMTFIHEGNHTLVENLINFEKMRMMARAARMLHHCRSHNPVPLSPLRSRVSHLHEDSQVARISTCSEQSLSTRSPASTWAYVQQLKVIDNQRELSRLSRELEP
Chain of Rap guanine nucleotide exchange factor 4 (Homo sapiens) (Q8WZA2 whole entry, looked up): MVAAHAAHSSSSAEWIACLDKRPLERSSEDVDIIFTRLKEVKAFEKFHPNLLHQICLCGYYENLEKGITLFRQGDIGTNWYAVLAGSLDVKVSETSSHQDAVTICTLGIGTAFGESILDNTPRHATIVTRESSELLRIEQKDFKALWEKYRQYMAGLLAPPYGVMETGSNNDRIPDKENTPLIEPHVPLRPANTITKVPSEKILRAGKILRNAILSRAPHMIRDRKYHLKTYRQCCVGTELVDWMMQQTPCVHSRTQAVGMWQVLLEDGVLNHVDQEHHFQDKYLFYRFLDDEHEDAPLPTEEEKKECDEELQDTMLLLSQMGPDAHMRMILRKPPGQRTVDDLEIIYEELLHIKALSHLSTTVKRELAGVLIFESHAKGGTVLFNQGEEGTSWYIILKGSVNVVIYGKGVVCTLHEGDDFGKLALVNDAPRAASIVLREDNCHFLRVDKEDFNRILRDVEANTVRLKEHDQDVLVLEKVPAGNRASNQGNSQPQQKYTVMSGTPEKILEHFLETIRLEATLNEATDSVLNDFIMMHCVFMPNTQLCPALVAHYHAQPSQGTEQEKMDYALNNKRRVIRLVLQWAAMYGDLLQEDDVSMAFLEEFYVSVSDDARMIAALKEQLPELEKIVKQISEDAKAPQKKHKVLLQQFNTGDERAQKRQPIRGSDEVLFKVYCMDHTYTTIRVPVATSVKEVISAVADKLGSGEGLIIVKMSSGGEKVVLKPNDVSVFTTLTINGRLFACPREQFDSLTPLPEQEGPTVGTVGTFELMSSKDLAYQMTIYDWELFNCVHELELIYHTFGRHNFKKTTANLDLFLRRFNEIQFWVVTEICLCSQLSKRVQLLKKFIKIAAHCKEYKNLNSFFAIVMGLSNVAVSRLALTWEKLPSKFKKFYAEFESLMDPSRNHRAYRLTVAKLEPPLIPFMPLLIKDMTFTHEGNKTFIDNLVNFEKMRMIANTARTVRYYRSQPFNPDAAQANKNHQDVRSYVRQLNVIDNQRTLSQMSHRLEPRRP

O=C(Nc1nc2ccc(Cl)cc2s1)C1CCCO1 (stereo not given)
inactive: Potency [1] | Potency [2] | activation [3] 6.17% [at 17.1 µM, percent relative to cAMP agonist control] | Potency [4] | activity change, negative = inhibition [5] 0.458% [at 30.8 µM]

C/C(CC(=O)Nc1ccc(Cl)c(C(F)(F)F)c1)=N\NC(=O)c1cnccn1
inactive: Potency [1] | Potency [2] | Potency [3] | Potency [4] | Potency [5] | Potency [6]

CCOC(=O)c1ccccc1NC(=O)COC(=O)C(Cc1c[nH]c2ccccc12)NC(C)=O (stereo not given)
inactive: Potency [1] | Potency [2] | Potency [3]

CCc1nnc(NS(=O)(=O)c2ccc(NC(=S)NC(=O)c3ccc(Br)cc3)cc2)s1
active: Potency [1] 60.1 µM | Potency [4] 75.7 µM
inactive: Potency [2] | Potency [3] | Potency [5] | Potency [6]

COc1ccccc1/C=C1\SC(=S)N(NS(=O)(=O)c2ccccc2)C1=O
inactive: Potency [2] | Potency [3] | Potency [4] | Potency [5] | Potency [6]
active: Potency [1] 16.9 µM

COc1ccc(-c2cc3c(c4c2ccn4C)C2CCC3O2)cc1OC (stereo not given)
inactive: Potency [1] | Potency [2] | activation [3] 6.95% [at 17.1 µM, percent relative to cAMP agonist control] | Potency [4] | activity change, negative = inhibition [5] 9.79% [at 30.8 µM] | activation [6] 10.3% [at 30.8 µM]

CNC(=O)COC(=O)c1cc(-c2ccco2)nc2ccccc12
active: Potency [1] 23.9 µM | Potency [6] 50.1 µM
inactive: Potency [2] | Potency [3] | Potency [4] | Potency [5]

CCc1ccc(NC(=O)COC(=O)CCC2CCCC2)cc1
inactive: Potency [1] | Potency [2] | Potency [3] | Potency [4] | Potency [5] | Potency [6]

CCN(CC(=O)Nc1ccc(OC)cc1)C(=O)Cc1cccs1
active: Potency [1] 67.5 µM
inactive: Potency [2] | Potency [3] | Potency [4] | Potency [5] | Potency [6]

COc1ccc(-n2c(SCC(=O)Nc3ccccc3OC)nc(O)cc2=O)cc1
inactive: Potency [1] | Potency [2] | activation [3] 4.67% [at 17.1 µM, percent relative to cAMP agonist control] | Potency [4] | activity change, negative = inhibition [5] -3.75% [at 30.8 µM] | activation [6] 2.02% [at 30.8 µM]

COc1ccc(C)cc1-n1c(-c2ccc(Cl)cc2)cc2c1CC(C)(C)CC2=O
inactive: Potency [1] | Potency [2] | Potency [3] | outcome [4] inactive [at 12.7 µM] | Potency [5] | Potency [6]

CCCN1C(=O)c2[nH]nc(-c3cccc(OC)c3)c2C1c1ccccn1 (stereo not given)
inactive: Potency [1] | Potency [2] | Potency [3] | outcome [4] inactive [at 12.7 µM] | Potency [5]

O=S(=O)(O)c1cccc(N=Nc2c(O)ccc3ccccc23)c1
active: Potency [1] 37.9 µM | Potency [4] 23.9 µM
inactive: Potency [2] | Potency [3] | Potency [5]

N#C/C(=C\C1=C(N2CCOCC2)C(=C/c2cccc([N+](=O)[O-])c2)/CC1)C(=O)Nc1ccccc1F
active: Potency [1] 47.8 µM
inactive: Potency [2] | Potency [3] | Potency [4] | Potency [5] | Potency [6]

Cc1nnc(SCc2nnc(-c3ccc(Cl)cc3)o2)n1-c1ccccc1
inactive: Potency [1] | Potency [2] | Potency [3] | Potency [4] | Potency [5] | Potency [6]

Cc1ccc([N+](=O)[O-])cc1S(=O)(=O)N1CCC(C)CC1
inactive: Potency [1] | Potency [2] | Potency [3] | Potency [4]

COC(=O)c1cc(C#N)c(Oc2ccccc2OC)nc1C
inactive: Potency [1] | Potency [2] | Potency [3] | Potency [4] | Potency [5] | Potency [6]

CCCC(=O)N=C1SC2CS(=O)(=O)CC2N1c1ccc(CC)cc1 (stereo not given)
inactive: Potency [1] | Potency [2] | activation [3] -7.85% [at 17.1 µM, percent relative to cAMP agonist control] | Potency [4]

O=C(O)CSc1cc(C(=O)c2ccccc2O)cn2c(=O)c3c(-c4ccccc4)csc3nc12
inactive: Potency [1] | Potency [2] | activation [3] -8.3% [at 17.1 µM, percent relative to cAMP agonist control] | Potency [4] | activity change, negative = inhibition [5] -7.65% [at 30.8 µM] | activation [6] 17.9% [at 30.8 µM]

O=C(CC(=O)NC1CCCCC1)N/N=C/c1ccc(Cl)cc1
inactive: Potency [1] | Potency [2] | Potency [3] | Potency [4] | Potency [5]

CC1CCCN(C(=O)c2cccc(S(=O)(=O)Nc3cc(C(F)(F)F)ccc3Cl)c2)C1 (stereo not given)
active: Potency [1] 21.3 µM | Potency [4] 26.9 µM
inactive: Potency [2] | Potency [3] | Potency [5] | Potency [6]

COc1cccc(CN(C)CC(=O)Nc2c(C)cccc2C(C)C)c1
inactive: Potency [1] | Potency [2] | activation [3] 9.26% [at 17.1 µM, percent relative to cAMP agonist control] | Potency [4] | activity change, negative = inhibition [5] -8.13% [at 30.8 µM] | activation [6] 14.6% [at 30.8 µM]

CCOc1nc(-c2ccccc2Cl)nc2ccccc12
inactive: Potency [1] | Potency [2]

Cc1nc2c(C(=O)NCCC3=CCCCC3)c[nH]n2c(=O)c1Cl
inactive: Potency [2] | Potency [3]
active: Potency [1] 75.7 µM | Potency [4] 6.75 µM

Cc1ccc(C)c(CSc2nnc(C)n3c2cc2sccc23)c1
inactive: Potency [1] | Potency [2] | Potency [3] | Potency [4] | Potency [5] | Potency [6]

Cc1noc(C)c1S(=O)(=O)Nc1ccc2c(c1)C(=O)N([C@@H](C)CO)C[C@@H](C)[C@@H](CN(C)CC1CCCCC1)OCCCC[C@@H](C)O2
inactive: Potency [1] | Potency [2] | Potency [3] | Potency [4] | Potency [5] | Potency [6]

NS(=O)(=O)c1cccc(Nc2nc3ccccc3nc2NS(=O)(=O)c2ccc(Cl)cc2)c1
active: Potency [1] 75.7 µM
inactive: Potency [2] | Potency [3]

COC(=O)c1cccc(F)c1C(=O)c1cccc2ccccc12
inactive: Potency [1] | Potency [2]

COc1cc(NC(=O)C2CCCCC2)c(OC)cc1NC(=O)CN1CCCCC1
inactive: Potency [1] | Potency [2] | activation [3] 4.14% [at 17.1 µM, percent relative to cAMP agonist control] | Potency [4] | activity change, negative = inhibition [5] -6.17% [at 30.8 µM] | activation [6] 11.1% [at 30.8 µM]

C=CCOc1ccc(C2N3CC4(CC)CN2CC(CC)(C3)C4=O)cc1 (stereo not given)
inactive: Potency [1] | Potency [2] | activation [3] 6.19% [at 17.1 µM, percent relative to cAMP agonist control] | Potency [4] | activity change, negative = inhibition [5] -3.19% [at 30.8 µM] | activation [6] 36.6% [at 30.8 µM]

CN(C(=O)CSc1nc2[nH]ncc2c(=O)[nH]1)c1ccccc1
inactive: Potency [1] | Potency [2] | activation [3] 1.67% [at 17.1 µM, percent relative to cAMP agonist control] | Potency [4] | activity change, negative = inhibition [5] -21.3% [at 30.8 µM] | activation [6] -11.1% [at 30.8 µM]

N#Cc1c(Nc2ccccc2)sc(C(=O)c2ccccc2)c1N
inactive: Potency [1] | Potency [2] | activation [3] 9.46% [at 17.1 µM, percent relative to cAMP agonist control] | Potency [4] | activity change, negative = inhibition [5] 13.4% [at 30.8 µM]

O=C(C1CCN(S(=O)(=O)N2CCOCC2)CC1)N1CCN(c2ccccc2)CC1
inactive: Potency [1] | Potency [2] | Potency [3] | Potency [4] | Potency [5] | Potency [6]

COCCCn1c(=N)c(C(=O)NCc2cccnc2)cc2c(=O)n3cccc(C)c3nc21
inactive: Potency [1] | Potency [2] | Potency [3] | outcome [4] inactive [at 12.7 µM] | Potency [5] | Potency [6]

CCOC(=O)C1CCCN(C(=O)C2(c3ccc(Cl)cc3)CCCC2)CC1 (stereo not given)
inactive: Potency [1] | Potency [2] | Potency [3] | Potency [4] | Potency [5] | Potency [6]

CC(=O)Nc1ccc(S(=O)(=O)Nc2nc(-c3ccc(C(C)(C)C)cc3)cs2)cc1
inactive: Potency [2] | activation [3] 0% [at 17.1 µM, percent relative to cAMP agonist control] | Potency [4] | activity change, negative = inhibition [5] -15.7% [at 30.8 µM] | activation [6] 8.98% [at 30.8 µM]
active: Potency [1] 44.7 µM

C=CCn1c(SCC(=O)NC(N)=O)nnc1-c1cc2c(s1)CCC(CC)C2 (stereo not given)
inactive: Potency [1] | Potency [2] | Potency [3] | Potency [4]

Cc1nn(C(=O)c2ccco2)c(C)c1Sc1ccccc1
inactive: Potency [1] | Potency [2] | Potency [3] | Potency [5] | Potency [6]
active: Potency [4] 10.7 µM

CN(Cc1ccccc1)C(=O)C1CCCN(Cc2cccc(Cl)c2)C1 (stereo not given)
inactive: Potency [1] | Potency [2] | Potency [3] | Potency [4] | Potency [5] | Potency [6]

Cc1cc(C)c2cccc(N)c2n1
inactive: Potency [1] | Potency [2] | activation [3] 3.77% [at 17.1 µM, percent relative to cAMP agonist control] | Potency [4] | activity change, negative = inhibition [5] 8.48% [at 30.8 µM] | activation [6] 7.96% [at 30.8 µM]

CCN(CC)c1nc2ccccc2n(Cc2cccc(OC)c2)c1=O
inactive: Potency [1] | Potency [2] | Potency [3] | Potency [4] | Potency [5] | Potency [6]

Cc1ccc(Nc2ccc(N3CCN(C(=O)c4ccc([N+](=O)[O-])cc4)CC3)nn2)cc1
inactive: Potency [1] | Potency [2] | Potency [3] | Potency [4] | Potency [5] | Potency [6]
